According to PubChem BioAssay AID1159580 (chemical genetic matrix, 2015):
In all, about 5,500 compounds went through this assay and about 2,000 (36%) were called active. About 18% were inconclusive and are not listed. Cut-off read from the data, not from the text of the source: active = normalized growth mostly below about 0.91 (no sharp cut-off); inconclusive = no clear call, values can overlap the other calls; inactive = mostly above about 0.92. Some of the results follow.

Experiment: chemical genetic growth profiling, strain panel (AID 1159580);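 note: tested at 20 µM; growth read once vehicle control cultures reached saturation at 30 °C; 1 = growth at the plate median or of vehicle wells; lower values mean less growth of the strain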
Conditions: S. cerevisiae deletion strains, growth OD
[1] = locus YAL013W, strain DEP1, active compounds read low
[2] = locus YAL040C, strain CLN3, active compounds read low
[3] = locus YCL061C, strain MRC1 (second series), active compounds read low
[4] = locus YDR363W, strain ESC2, active compounds read low
[5] = locus YER002W, strain NOP16, active compounds read low
[6] = locus YNL175C, strain NOP13, active compounds read low
[7] = locus YNL197C, strain WHI3, active compounds read low
[8] = locus YNL224C, strain SQS1, active compounds read low
[9] = locus YOR083W, strain WHI5 (second series), active compounds read low
[10] = locus YPL241C, strain CIN2, active compounds read low

Measured: normalized growth

N=C(N)c1ccc(N)cc1
inactive: [1] 1.01 | [2] 0.975 | [3] 0.998 | [4] 0.981 | [5] 0.997 | locus YGR229C, strain SMI1, active compounds read low 1.01 | locus YMR307W, strain GAS1, active compounds read low 1 | locus YNL128W, strain TEP1, active compounds read low 0.978 | locus YNL153C, strain GIM3, active compounds read low 1 | [6] 1.01 | [7] 0.994 | [8] 0.968 | [9] 0.981 | [10] 1

N=C(N)c1ccc(OCCCCCOc2ccc(C(=N)N)cc2)cc1 (tested in a mixture with another compound)
inactive: [1] 0.943 | [2] 0.944 | [3] 0.981 | locus YDR150W, strain NUM1, active compounds read low 0.963 | [4] 0.961 | [5] 0.95 | locus YMR263W, strain SAP30, active compounds read low 0.983 | [6] 0.962 | [7] 0.943 | [8] 0.946 | [9] 0.944 | locus YPL055C, strain LGE1, active compounds read low 0.912 | [10] 0.95
